# In PubChem BioAssay AID602440 (Sanford-Burnham Center for Chemical Genomics, 2012):
# In all, about 360,000 compounds went through this assay and about 2,300 (0.64%) were called active. The sample holds actives, similar compounds and a random draw of the others, so the mix is not that of the screen. Cut-off read from the data, not from the text of the source: active = inhibition mostly above about 40% (no sharp cut-off); inactive = mostly below about 27%.
# Target: Sentrin-specific protease 8 (Homo sapiens) (UniProt Q96LD8)
# Sequence (Q96LD8 whole entry, looked up): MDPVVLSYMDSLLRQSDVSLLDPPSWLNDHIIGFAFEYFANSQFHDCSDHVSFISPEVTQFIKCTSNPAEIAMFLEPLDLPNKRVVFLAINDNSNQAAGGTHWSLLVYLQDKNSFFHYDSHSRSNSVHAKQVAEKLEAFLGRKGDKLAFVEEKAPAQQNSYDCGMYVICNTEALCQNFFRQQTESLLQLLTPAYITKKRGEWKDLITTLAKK
# Experiment: blockers of SENP8 deneddylase activity – biochemical, fluorescence, Nedd8 protein substrate, uHTS, primary screen (AID 602440)
# Settings: recombinant SENP8, Nedd8 substrate fluorescence; at 20 µM; active compounds read high
row,SMILES,inhibition
1,O=[N+]([O-])c1ccc(N2CCN(S(=O)(=O)c3ccc4ccccc4c3)CC2)cc1NCc1ccco1,28.5% (inactive)
2,CCCCCCCCCCCCCCCC(=O)OC/C=C(C)/C=C/C=C(C)/C=C/C1=C(C)CCCC1(C)C,40.9% (active)
3,CCC(=O)c1ccc(OCC(=O)OCC(=O)N2CCc3ccccc3C2)cc1,18.9% (inactive)
4,CCCC(O)(c1ccc(OC)cc1)C(CN(C)C)c1ccccc1 (stereo not drawn),10.7% (inactive)
5,Cc1cc(NC(=O)CCC(=O)N(Cc2ccccc2)C(C(=O)NC2CCCC2)c2ccc(C)o2)no1 (stereo not drawn),1.5% (inactive)
6,Cc1ccc(S(=O)(=O)N2[C@@H](c3cccc4ccccc34)C(C(=O)O)=C[C@H]2C(C)(C)C)cc1,1.1% (inactive)
7,Cc1nc(SCC(=O)c2ccccc2)c([N+](=O)[O-])[nH]1,41.9% (active)
8,CS(=O)(=O)N(CC(=O)N1CCc2ccccc2C1)c1ccc(Br)cc1,6.5% (inactive)
9,CC(=O)Nc1ccc(NC(=O)COc2ccc(S(=O)(=O)NC(C)c3ccccc3)cc2)cc1 (stereo not drawn),8.8% (inactive)
10,O=[N+]([O-])c1ccc(C=Nc2ccc(Cl)cc2Cl)s1,69% (active)
11,COc1ccc(OC)c(NC(=O)c2ccc3c(c2)CCN3S(C)(=O)=O)c1,3% (inactive)
12,Cc1[nH]n(-c2ccccc2)c(=O)c1CCOC(=O)c1ccc(C(F)(F)F)cc1,15.4% (inactive)
13,O=C(COc1ccccc1)N1CCc2ccccc2C1,42.5% (active)
14,Cc1cc(C)n2nc(C(=O)OCC(=O)N(C)CC(=O)Nc3ccc(F)cc3)nc2n1,3.2% (inactive)
15,O=C(CCNC(=O)c1ccc(Br)cc1)NCC(c1ccco1)N1CCCCC1 (stereo not drawn),10.5% (inactive)
16,C=CCn1c(SCC(=O)c2ccc(Br)cc2)nnc1C(C)NC(=O)Cc1ccc(OC)cc1 (stereo not drawn),1.1% (inactive)
17,Cc1cc(N2C(=O)C(=O)/C(=C(/O)c3ccc(Cl)cc3)C2c2cccc(Br)c2)no1 (stereo not drawn),-138% (inactive)
18,CCn1c(=O)cc(SCC(=O)NCCC2=CCCCC2)c2ccccc21,-40.2% (inactive)
19,CCOC(=O)c1ccc(N2C(=O)CC(N3CCN(C(=O)c4ccccc4)CC3)C2=O)cc1 (stereo not drawn),2.8% (inactive)
20,COc1cccc(N(Cc2nnc3n2CCCCC3)C(=O)Nc2ccccc2F)c1,9.7% (inactive)

row,SMILES,inhibition
1,COc1ccc2[nH]c(=O)c(CN(Cc3cccnc3)S(=O)(=O)c3ccccc3F)cc2c1,-316% (inactive)
2,Cc1ccc(Cl)c(OCC(=O)N2CCc3ccccc3C2)c1,20.7% (inactive)
3,COc1ccc(NC(=O)N2CCCC(c3nc(-c4ccc(F)cc4)no3)C2)cc1 (stereo not drawn),9.6% (inactive)
4,Cc1cccc(C)c1NC(=O)CNC(=O)C1CCCC1,11.2% (inactive)
5,NNC(=O)CNC(c1ccccc1)c1cc(Cl)ccc1NC(=O)c1ccccc1 (stereo not drawn),2.6% (inactive)
6,CCCOc1cccc(C(=O)Nc2ccccc2C(=O)N2CCN(C)CC2)c1,4.7% (inactive)
7,CCCCNCCS(=O)(=O)NCc1ccccc1,61.4% (active)
8,CCOC(=O)c1c(CC(C)C)csc1/N=C/C1=C(O)CCCC1=O,-55.6% (inactive)
9,COC(=O)C1=C(C(=O)OC)C(c2cc([N+](=O)[O-])ccc2O)c2sc(=O)[nH]c2S1 (stereo not drawn),38.8% (inactive)
10,Cc1[nH]n(C)c(=O)c1N=Nc1ccc(S(C)(=O)=O)cc1,28.1% (inactive)
11,CCOc1ccc(C(C)NC(=O)CN2C(=O)NC3(CCCCC3)C2=O)cc1OCC (stereo not drawn),4.1% (inactive)
12,CC(C)CC[n+]1ccn(C2=C([O-])c3ccccc3C(=O)/C2=N\S(=O)(=O)c2ccccc2)c1,54% (active)
13,Cc1ccc(S(=O)(=O)/N=C2\C=C(NS(=O)(=O)c3ccc(C)cc3)C(=O)c3ccccc32)cc1,89.9% (active)
14,COc1ccc(-c2[nH]ncc2CN(C)Cc2cc(C)[nH]n2)c(F)c1,8.6% (inactive)
15,O=C1NC(c2ccccc2)CCC1(Cl)Cl (stereo not drawn),14.1% (inactive)
16,COc1cc(C(=S)N2CCOCC2)cc(OC)c1OC(=O)c1cc([N+](=O)[O-])cc([N+](=O)[O-])c1,40.9% (active)
17,O=c1[nH]c2ccccc2s1,44.5% (active)
18,CN=C1SC(CC(=O)Nc2ccc(C(=O)O)cc2)C(=O)N1C (stereo not drawn),16.1% (inactive)
19,O=C(Nc1ccccc1C(=O)N1CCOCC1)C1CCC(=O)N1C1CCCC1 (stereo not drawn),7.7% (inactive)
20,CCOC(=O)c1ccc(N2C(=O)CC(N3CC(C)OC(C)C3)C2=O)cc1 (stereo not drawn),14% (inactive)

row,SMILES,inhibition
1,Cc1sc2ccccc2c1CNC[C@H]1O[C@@H](n2ccc(=O)[nH]c2=O)[C@H](O)[C@@H]1O,50.2% (active)
2,COc1cc(C(=S)N2CCOCC2)cc(OC)c1OC(=O)c1cc([N+](=O)[O-])c(C)c([N+](=O)[O-])c1,27.5% (inactive)
3,O=[N+]([O-])c1ccc(N2CCN(c3ccc(O)cc3)CC2)c(Cl)c1,26.5% (inactive)
4,CCOC(=O)C1CCCN(C(=O)c2ccc(C)c(S(=O)(=O)N3CCCCC3)c2)C1 (stereo not drawn),4.6% (inactive)
5,COCC1CCCN(Cc2cn[nH]c2-c2cc3ccccc3o2)C1 (stereo not drawn),9.9% (inactive)
6,Cc1ccc(S(=O)(=O)N2CCN(CC(=O)N/N=C/c3ccc(Br)s3)CC2)cc1,6% (inactive)
7,CC(C)(C)CN1CCNC(=O)C1CC(=O)NC1Cc2ccccc2C1 (stereo not drawn),-47.4% (inactive)
8,CCN1C(=O)[C@@H]2[C@@H](c3ccc(-c4ccccc4)cc3)N3CCCC[C@@]3(C(=O)OC)[C@@H]2C1=O,3.1% (inactive)
9,O=C(c1cccc(F)c1)N1CCC(O)(c2cccnc2)CC1,18.5% (inactive)
10,CCCc1ccc(C(=O)COC(=O)CN2C(=O)NC3(CCCCC3C)C2=O)cc1 (stereo not drawn),9.6% (inactive)
11,CCOc1ccc(C(CC(=O)O)NC(=O)C23CC4CC(CC(C4)C2)C3)cc1OC (stereo not drawn),9% (inactive)
12,CCOC(=O)C(C)n1cnc2c(nnn2-c2ccc(F)cc2)c1=O (stereo not drawn),6.3% (inactive)
13,CC(=O)c1ccc(OCC(=O)N(C)C2CCS(=O)(=O)C2)cc1 (stereo not drawn),18.3% (inactive)
14,O=C(O)CC1S/C(=N\N=C/c2ccccc2O)N(c2ccc(O)cc2)C1=O (stereo not drawn),-14.4% (inactive)
15,COc1ccccc1S(=O)(=O)c1c(C)cc(C)[nH]c1=O,-5.8% (inactive)
16,COc1ccc(OC)c(C(O)c2nc3ccccc3n2C)c1 (stereo not drawn),15.4% (inactive)
17,Cc1[nH][nH]c(=O)c1C(c1ccc(-c2ccc(Cl)cc2)o1)c1c(C)[nH][nH]c1=O,63.5% (active)
18,Cc1ccccc1NCC(=O)N/N=C\c1ccc([N+](=O)[O-])s1,45.1% (active)
